Reference: PubChem BioAssay (NCI)
The panel holds about 83,000 compounds, 20% with a hit somewhere; the sample as a whole holds those more often.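 Interpretation: 100, growth as untreated; towards 0, rising growth inhibition; 0, no net growth; 0 to -100, cell death. Compounds scoring below 10 were considered active.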 Calls of active or inactive are those of the source.

Key:
Assay in all cases: NCI-60 one-dose screen, 48 h (100 = growth as untreated, 0 = no growth, -100 = all killed)
Conditions in all cases: 10 µM unless noted
SR leukemia = tested on: SR leukemia
RPMI-8226 leukemia = tested on: RPMI-8226 leukemia
OVCAR-8 ovarian = tested on: OVCAR-8 ovarian
OVCAR-5 ovarian = tested on: OVCAR-5 ovarian
SK-OV-3 ovarian = tested on: SK-OV-3 ovarian
OVCAR-3 ovarian = tested on: OVCAR-3 ovarian
HS 578T breast = tested on: HS 578T breast
NCI/ADR-RES ovarian = tested on: NCI/ADR-RES ovarian
IGROV1 ovarian = tested on: IGROV1 ovarian
OVCAR-4 ovarian = tested on: OVCAR-4 ovarian

Measured: growth

NS(=O)(=O)c1ccc(-n2nc(-c3ccc(Cl)cc3)ccc2=O)cc1
inactive: SR leukemia 64.4% | RPMI-8226 leukemia 99% | OVCAR-8 ovarian 102% | OVCAR-5 ovarian 99.9% | SK-OV-3 ovarian 93.8% | OVCAR-3 ovarian 106% | HS 578T breast 88.2% | NCI/ADR-RES ovarian 68.4%

NC(=S)NNC1CCCCC1
inactive: SR leukemia 99.1% | RPMI-8226 leukemia 93.9% | OVCAR-8 ovarian 91.2% | OVCAR-5 ovarian 102% | SK-OV-3 ovarian 93.3% | IGROV1 ovarian 96.4% | OVCAR-3 ovarian 110% | HS 578T breast 101% | NCI/ADR-RES ovarian 101%

O=C(Nc1ccc(-n2cc(-c3ccncc3)c(-c3ccc(O)c(Cl)c3)n2)cc1)Nc1cccc(Cl)c1Cl
inactive: SR leukemia 74% | RPMI-8226 leukemia 12.7% | OVCAR-8 ovarian 62% | OVCAR-5 ovarian 101% | SK-OV-3 ovarian 81.7% | IGROV1 ovarian 77.9% | OVCAR-3 ovarian 55.3% | NCI/ADR-RES ovarian 66.7%

CCN(CC)CC(=O)Nc1c(C)cccc1C
inactive: SR leukemia 98.3% | RPMI-8226 leukemia 114% | OVCAR-8 ovarian 107% | OVCAR-4 ovarian 104% | SK-OV-3 ovarian 109% | IGROV1 ovarian 106% | OVCAR-3 ovarian 118% | HS 578T breast 110% | NCI/ADR-RES ovarian 104%

CCCCC(=O)Nc1nc2ccc(SCCC)cc2s1
inactive: RPMI-8226 leukemia 15.7% | OVCAR-8 ovarian 56.7% | OVCAR-5 ovarian 69% | SK-OV-3 ovarian 66% | IGROV1 ovarian 54.2% | OVCAR-3 ovarian 22.8% | HS 578T breast 48.9% | NCI/ADR-RES ovarian 13%
active: SR leukemia 6.63%

c1ccc(CNCCN(CCNCc2ccccn2)Cc2ccc3ccccc3c2)nc1
inactive: RPMI-8226 leukemia 10.6% | OVCAR-8 ovarian 11.1% | HS 578T breast 41.3%
active: SR leukemia 2.45% | OVCAR-5 ovarian 0.822% | SK-OV-3 ovarian -26% | IGROV1 ovarian 7.31% | OVCAR-3 ovarian 1.32% | NCI/ADR-RES ovarian -13%

Cc1ncc(CO)c(C(=O)O)c1O
inactive: SR leukemia 86.8% | RPMI-8226 leukemia 131% | OVCAR-8 ovarian 104% | OVCAR-5 ovarian 105% | SK-OV-3 ovarian 104% | IGROV1 ovarian 107% | OVCAR-3 ovarian 94.8% | HS 578T breast 102% | NCI/ADR-RES ovarian 104%

O=C(Nc1ccc(-n2cc(-c3ccncc3)c(-c3ccc(O)c(Cl)c3)n2)cc1)Nc1cc(C(F)(F)F)cc(C(F)(F)F)c1
inactive: SR leukemia 69.7% | RPMI-8226 leukemia 45% | OVCAR-8 ovarian 56.4% | OVCAR-5 ovarian 75.7% | SK-OV-3 ovarian 81.7% | IGROV1 ovarian 56.3% | OVCAR-3 ovarian 33.3% | NCI/ADR-RES ovarian 55%

O=c1c2ccccc2sc2c(NCCN3CCOCC3)nc3ccccc3c12
active: SR leukemia 3.91%
inactive: RPMI-8226 leukemia 40.3% | OVCAR-8 ovarian 58.8% | OVCAR-5 ovarian 84.9% | SK-OV-3 ovarian 50.8% | IGROV1 ovarian 66.2% | OVCAR-3 ovarian 79.2% | NCI/ADR-RES ovarian 63.5%

CC1CCc2cc(F)cc3c(=O)c(C(=O)O)cn1c23 (configuration not stated)
inactive: SR leukemia 95.4% | RPMI-8226 leukemia 105% | OVCAR-8 ovarian 97.5% | OVCAR-4 ovarian 111% | SK-OV-3 ovarian 108% | IGROV1 ovarian 109% | OVCAR-3 ovarian 114% | HS 578T breast 103% | NCI/ADR-RES ovarian 94.8%

CCOc1ccc(NC(=O)Nc2cc(C(C)C)ccc2C)cc1
inactive: SR leukemia 36.6% | RPMI-8226 leukemia 43.4% | OVCAR-8 ovarian 27.1% | OVCAR-5 ovarian 57.7% | OVCAR-4 ovarian 44.6% | SK-OV-3 ovarian 93.4% | OVCAR-3 ovarian 50.9% | NCI/ADR-RES ovarian 58.7%
active: HS 578T breast 4.79%

C=C1C(=O)O[C@H]2[C@H]1CC/C(C(=O)NCCOCCOCC(=O)Nc1ccc(OC)c(C(N)=O)c1O)=C\CC[C@@]1(C)O[C@@H]21
inactive: SR leukemia 75.3% | RPMI-8226 leukemia 97.2% | OVCAR-8 ovarian 89.8% | OVCAR-5 ovarian 96.4% | SK-OV-3 ovarian 91.6% | IGROV1 ovarian 98.8% | OVCAR-3 ovarian 84.3% | HS 578T breast 93% | NCI/ADR-RES ovarian 104%

COc1ccc(-c2ccc(NC(=O)Nc3cccc(C(F)(F)F)c3)c(C)n2)cc1
inactive: SR leukemia 36.3% | RPMI-8226 leukemia 22.6% | OVCAR-8 ovarian 61.9% | OVCAR-5 ovarian 83% | SK-OV-3 ovarian 82.1% | IGROV1 ovarian 91.3% | OVCAR-3 ovarian 41.9% | HS 578T breast 88.9% | NCI/ADR-RES ovarian 53.2%

O=[N+]([O-])c1cccc(C(c2ccccc2)c2ccccc2)c1
inactive: SR leukemia 78.3% | RPMI-8226 leukemia 82.9% | OVCAR-8 ovarian 98% | OVCAR-5 ovarian 85.6% | SK-OV-3 ovarian 95.6% | IGROV1 ovarian 84.5% | OVCAR-3 ovarian 98.3% | NCI/ADR-RES ovarian 95.8%

O=C(Nc1cccc([N+](=O)[O-])c1)c1ccc2ccccc2c1O
inactive: SR leukemia 92.2% | OVCAR-8 ovarian 80% | OVCAR-5 ovarian 64.2% | SK-OV-3 ovarian 74.6% | OVCAR-3 ovarian 36.9% | HS 578T breast 69.7%
active: RPMI-8226 leukemia -7.69%

CC(CCC(=O)O)[C@H]1CCC2C3C(=O)C[C@@H]4CC(=O)CC[C@]4(C)C3CC(=O)[C@@]21C (some centres not stated)
inactive: SR leukemia 97.4% | RPMI-8226 leukemia 98.8% | OVCAR-8 ovarian 103% | OVCAR-4 ovarian 112% | SK-OV-3 ovarian 106% | IGROV1 ovarian 105% | OVCAR-3 ovarian 117% | HS 578T breast 105% | NCI/ADR-RES ovarian 99.7%

COc1cc2c(cc1OCCCCC(=O)Nc1ccc(-c3nc4ccccc4s3)cc1)N=C[C@@H]1CCCN1C2=O
active: SR leukemia -55.4% | RPMI-8226 leukemia -58.3% | OVCAR-8 ovarian -8.71% | OVCAR-5 ovarian 4.91% | IGROV1 ovarian -17.1% | HS 578T breast -37.5%
inactive: SK-OV-3 ovarian 22.4% | NCI/ADR-RES ovarian 67.6%

Nc1ccc(S(=O)(=O)Nc2ccnn2-c2ccccc2)cc1
inactive: SR leukemia 95.5% | RPMI-8226 leukemia 117% | OVCAR-8 ovarian 93.7% | OVCAR-4 ovarian 109% | SK-OV-3 ovarian 103% | IGROV1 ovarian 107% | OVCAR-3 ovarian 111% | HS 578T breast 103% | NCI/ADR-RES ovarian 103%

CCOc1ccc(Cc2nccc3cc(OCC)c(OCC)cc23)cc1OCC
inactive: SR leukemia 26.7% | RPMI-8226 leukemia 47.3% | OVCAR-8 ovarian 69.1% | OVCAR-4 ovarian 54.6% | SK-OV-3 ovarian 87.2% | IGROV1 ovarian 16.6% | OVCAR-3 ovarian 75% | HS 578T breast 78.1%

OCc1cnccc1NC12CC3CC(CC(C3)C1)C2
inactive: SR leukemia 98.9% | RPMI-8226 leukemia 96.8% | OVCAR-8 ovarian 93.8% | OVCAR-5 ovarian 107% | SK-OV-3 ovarian 100% | IGROV1 ovarian 102% | OVCAR-3 ovarian 103% | HS 578T breast 103% | NCI/ADR-RES ovarian 98.8%

C#C[C@@]1(O)[C@@H](CO)O[C@@H](n2cc(C(F)(F)F)c3c(N)ncnc32)[C@@H]1O
inactive: OVCAR-5 ovarian 14.1%
active: SR leukemia -6.19% | RPMI-8226 leukemia -33.6% | OVCAR-8 ovarian 2.43% | SK-OV-3 ovarian -7.5% | IGROV1 ovarian 2.75% | OVCAR-3 ovarian -2.07% | HS 578T breast -15.6% | NCI/ADR-RES ovarian 6.08%

N#CC1=C(N)Oc2c(ccc3ccccc23)C1c1cc(=O)oc2ccc(Cl)cc12 (configuration not stated)
active: OVCAR-3 ovarian -9.67%
inactive: SR leukemia 22.9% | RPMI-8226 leukemia 30.7% | OVCAR-8 ovarian 27.7% | OVCAR-5 ovarian 51.6% | SK-OV-3 ovarian 16.9% | IGROV1 ovarian 39.8% | HS 578T breast 47.5% | NCI/ADR-RES ovarian 12.2%

COC1OCC(OS(=O)(=O)c2ccc(C)cc2)C(OC(=O)c2ccccc2)C1OC(=O)c1ccccc1 (configuration not stated)
inactive: SR leukemia 39.6% | RPMI-8226 leukemia 45.5% | OVCAR-8 ovarian 69.3% | OVCAR-5 ovarian 72.5% | SK-OV-3 ovarian 86.1% | IGROV1 ovarian 37.8%
active: OVCAR-3 ovarian -12.4% | NCI/ADR-RES ovarian -6.71%

C[C@@H]1CC2C3C[C@H](F)C4=CC(=O)C=C[C@]4(C)[C@@]3(F)[C@@H](O)C[C@]2(C)[C@@]1(O)C(=O)CO (some centres not stated)
inactive: SR leukemia 99% | RPMI-8226 leukemia 64.8% | OVCAR-8 ovarian 82.1% | OVCAR-4 ovarian 113% | SK-OV-3 ovarian 65.6% | IGROV1 ovarian 99.8% | OVCAR-3 ovarian 113% | HS 578T breast 112%

CCOC(=O)n1cnc2c(Cl)ncnc21
inactive: SR leukemia 110% | RPMI-8226 leukemia 116% | OVCAR-8 ovarian 65% | SK-OV-3 ovarian 94.2% | OVCAR-3 ovarian 112% | HS 578T breast 138% | NCI/ADR-RES ovarian 246%

O=C(NCCNc1nccc(-c2c(-c3cccc(O)c3)nc3sccn23)n1)Nc1cc(C(F)(F)F)cc(C(F)(F)F)c1
inactive: RPMI-8226 leukemia 45.7% | OVCAR-8 ovarian 52.8% | OVCAR-5 ovarian 96.5% | OVCAR-4 ovarian 121% | SK-OV-3 ovarian 89.3% | IGROV1 ovarian 65.2% | OVCAR-3 ovarian 82.2%

CC(NCCC(c1ccccc1)c1ccccc1)c1ccccc1 (configuration not stated)
inactive: RPMI-8226 leukemia 26.3% | OVCAR-8 ovarian 84.3% | OVCAR-4 ovarian 64.9% | SK-OV-3 ovarian 99.1% | IGROV1 ovarian 55.6% | OVCAR-3 ovarian 78.4% | HS 578T breast 82.8% | NCI/ADR-RES ovarian 79.1%
active: SR leukemia -35.6%

CCOc1ccccc1C(=O)N1CCN(c2cc(Cl)cc(Cl)c2)CC1
inactive: OVCAR-8 ovarian 11.2% | OVCAR-5 ovarian 46.6% | OVCAR-4 ovarian 31.7% | SK-OV-3 ovarian 25.8% | IGROV1 ovarian 13.8% | HS 578T breast 41.3% | NCI/ADR-RES ovarian 14.5%
active: RPMI-8226 leukemia 1.53% | OVCAR-3 ovarian -22.7%
